According to PubChem BioAssay (NCATS):
Inconclusive results are not listed. Active and inactive are the calls of the source. Calls follow the shape of the dose curve; as a rule, active = well fitted inhibition curve with a large enough effect; inconclusive = small, poorly fitted or top-dose-only effect; inactive = flat fitted curve, though single readings scatter.

Legend:
[1] = tested on: CRL-7250; assay: Cytotoxic Profiling of Annotated Libraries Using Quantitative High-Throughput Screening (AID 1296008); conditions: Five cell lines viability, CellTiter-Glo ATP luminescence, 48-72 h; max response: active compounds read low; as to max response: % is scaled to controls: 0 for no effect and ±100 for the full control effect
Method in brief: (§1)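 Cytotoxicity was measured as CellTiter-Glo ATP luminescence, read after 10 min at room temperature. Compound treatment of the cells lasted 48 or 72 hr at 37 degrees Celsius in a qHTS format.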

[2] = tested on: HEK293; assay: as above; conditions: Five cell lines viability, CellTiter-Glo ATP luminescence, 48-72 h; max response: active compounds read low
Method in brief: as §1

[3] = tested on: HaCat; assay: as above; conditions: Five cell lines viability, CellTiter-Glo ATP luminescence, 48-72 h; max response: active compounds read low
Method in brief: as §1

[4] = tested on: KB-3-1; assay: as above; conditions: Five cell lines viability, CellTiter-Glo ATP luminescence, 48-72 h; max response: active compounds read low
Method in brief: as §1

[5] = tested on: NIH3T3; assay: as above; conditions: Five cell lines viability, CellTiter-Glo ATP luminescence, 48-72 h; max response: active compounds read low
Method in brief: as §1

[6] = tested on: HACAT; assay: qHTS assay to identify novel small-molecules to repurpose for Merkel cell carcinoma treatment (AID 1296009); conditions: MCC and control cell lines, CellTiter-Glo viability, 72 h; at 44.8 µM (top of the series) unless noted
Method in brief: (§2)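 After compound transfer in DMSO, plates were kept 72 hr at 37 degree celsius. Luminescent ATP signal from CellTiter-Glo served as viability measure, normalized against DMSO and no-cell controls.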

[7] = tested on: HEK293T; assay: as above; conditions: MCC and control cell lines, CellTiter-Glo viability, 72 h; series mostly up to 44.8 µM
Method in brief: as §2
Also: nearly all actives have a fitted effect of over 60% in size.

O=C(COc1ccc(Cl)cc1)NC1CCC(NC(=O)COc2ccc(Cl)cc2)CC1 (stereo not given)
inactive: max response [1] 2.66% | outcome [2] | outcome [3] | max response [4] -4.12% | max response [5] -4.22% | outcome [6] | Potency [7]

CC1CCC2C(C)(C)CC(C)(CO)C2(O)C1C(=O)O (stereo not given)
inactive: max response [1] 0.69% | outcome [2] | outcome [3] | max response [4] 9.23% | outcome [5] | outcome [6] | Potency [7]

CC1=C2C=C(CO)C(CO)CCC2(C)CCC1=O (stereo not given)
inactive: max response [1] -3.34% | outcome [2] | outcome [3] | outcome [4] | max response [5] -1.32% | outcome [6] | Potency [7]

CC(=O)OC1C(O)C(C)=C(CCC(C)CC(=O)O)C2(C)CCCC(C)(C)C12 (stereo not given)
inactive: outcome [1] | outcome [2] | outcome [3] | max response [4] 0.797% | outcome [5] | outcome [6] | Potency [7]

C=C(C(=O)O)C1CCC(C)C2CCC(=O)OC2(C)C1 (stereo not given)
inactive: max response [1] 4.24% | outcome [2] | outcome [3] | max response [4] 6.53% | max response [5] 0.163% | outcome [6] | Potency [7]

CC1=CC(=O)C[C@H]2[C@@H]1CC[C@@H](C)[C@]21CO[C@H](c2ccoc2)C1=O
inactive: max response [1] 3.91% | outcome [2] | outcome [3] | max response [4] -0.71% | max response [5] -2.85% | outcome [6] | Potency [7]

C[C@]1(OC(=O)/C=C/c2ccccc2)C[C@H](O)[C@]2(O)C=CO[C@@H](O[C@@H]3O[C@H](CO)[C@@H](O)[C@H](O)[C@H]3O)C12 (stereo not given in full)
inactive: outcome [1] | outcome [2] | outcome [3] | max response [4] 4.61% | outcome [5] | outcome [6] inactive [at 17.4 µM] | Potency [7]

C#Cc1cnc2[nH]c(=O)n(C(CC)CC)c2n1
inactive: outcome [1] | outcome [2] | outcome [3] | max response [4] 8.63% | outcome [5] | outcome [6] | Potency [7]

CC(=O)O[C@@H]1[C@H](O[C@@H]2O[C@H](CO)[C@@H](O)[C@H](O)[C@H]2O)[C@@H](O[C@@H]2O[C@@H](C)[C@H](O)[C@@H](O[C@@H]3O[C@H](CO)[C@@H](O)[C@H](O)[C@H]3O)[C@H]2O)[C@H](OC(=O)C23CCC4(C)C(=CCC5C6(C)CC(O)C(O[C@@H]7O[C@H](C(=O)O)[C@@H](O)[C@H](O)[C@H]7O)C(C)(C(=O)O)C6CCC54C)C2CC(C)(C)CC3O)O[C@@H]1C (stereo not given in full)
inactive: max response [1] -7.88% | outcome [2] | outcome [3] | outcome [4] | outcome [5] | outcome [6] inactive [at 9.27 µM] | outcome [7] inactive [at 9.27 µM]

CCOC(=O)c1c(C)nn(-c2cccc([N+](=O)[O-])c2)c1C
inactive: max response [1] -7.75% | outcome [2] | outcome [3] | max response [4] 0.772% | max response [5] 3.21% | outcome [6] | Potency [7]

CC1(CCC(=O)O)C(=O)C=CC23CC4CC(OC4(C)C2O)C13 (stereo not given)
inactive: max response [1] 3.62% | outcome [2] | outcome [3] | max response [4] 2.02% | outcome [5] | outcome [6] | Potency [7]

C=C1CCC[C@]2(C)C[C@]3(O)OC(=O)C(C)=C3C[C@@H]12
inactive: outcome [1] | outcome [2] | outcome [3] | outcome [4] | outcome [5] | outcome [6] | Potency [7]

CC1=CC(=O)CC(C)(C)C1(O)CCC(C)O (stereo not given)
inactive: outcome [1] | outcome [2] | outcome [3] | outcome [4] | max response [5] 2.02% | outcome [6] | Potency [7]

COCCCNCC1COc2ccccc2O1 (stereo not given)
inactive: max response [1] 1.45% | outcome [2] | outcome [3] | max response [4] 6.68% | max response [5] 4.14% | outcome [6] | Potency [7]

C=C(C)[C@H]1C[C@@H](O)C(=C)CC[C@@H](O)C(=C)[C@@H](O)C1
inactive: max response [1] -0.626% | outcome [2] | outcome [3] | outcome [4] | max response [5] -1.51% | outcome [6] | Potency [7]

CC(=C/C(=O)O)/C=C/[C@]1(O)[C@@]2(C)CO[C@]1(C)C[C@H](O[C@@H]1O[C@H](CO)[C@@H](O)[C@H](O)[C@H]1O)C2
inactive: max response [1] 1.76% | outcome [2] | outcome [3] | max response [4] 0.594% | max response [5] -8.59% | outcome [6] inactive [at 17.4 µM] | Potency [7]

C[C@H]1C[C@H]2[C@@H]3CCC4=CC(=O)C=C[C@]4(C)[C@@]3(F)[C@@H](O)C[C@]2(C)[C@@]1(O)C(=O)COP(=O)(O)O
inactive: max response [1] 2.73% | outcome [2] | outcome [3] | outcome [4] | outcome [5] | outcome [6] | Potency [7]

CC1(C)CC2C(O)C3=C(CC(C)(O)C2C1)C(=O)OC3O (stereo not given)
inactive: max response [1] -0.0685% | outcome [2] | outcome [3] | max response [4] 5.32% | outcome [5] | outcome [6] | Potency [7]

CC(=O)Oc1cc2c(s1)CCN([C@H](C(=O)C1CC1)c1ccccc1F)C2
inactive: max response [1] -0.62% | outcome [2] | outcome [3] | outcome [4] | max response [5] 3.19% | outcome [6] | Potency [7]

COc1cc(C[C@H]2COC(=O)[C@@H]2Cc2ccc(O)c(OC)c2)ccc1O
inactive: outcome [1] | outcome [2] | outcome [3] | max response [4] -4.79% | outcome [5] | outcome [6] | Potency [7]

OC[C@H]1O[C@@H](OC(CCCCc2ccc(O)cc2)CCc2ccc(O)cc2)[C@H](O[C@@H]2OC[C@](O)(CO)[C@H]2O)[C@@H](O)[C@@H]1O (stereo not given in full)
inactive: max response [1] 3.53% | outcome [2] | outcome [3] | outcome [4] | max response [5] 2.54% | outcome [6] inactive [at 17.4 µM] | Potency [7]

CC(C)CC(=O)n1cc(C(N)=O)c(=O)cc1C(O)c1ccccc1 (stereo not given)
inactive: outcome [1] | outcome [2] | outcome [3] | outcome [4] | max response [5] 0.668% | outcome [6] | Potency [7]

C[C@@H]1O[C@@H](O[C@@H]2[C@@H](O)[C@H](O[C@@H]3[C@@H](O)[C@@H](O)[C@H](O[C@H]4[C@H](OC(=O)[C@]56CCC(C)(C)C[C@H]5C5=CCC7[C@@]8(C)C[C@H](O)[C@H](O[C@@H]9O[C@H](C(=O)O)[C@@H](O)[C@H](O)[C@H]9O)[C@@](C)(CO)C8[C@H](O)C[C@@]7(C)[C@]5(C)CC6)OC[C@H](O)[C@@H]4O)O[C@H]3C)OC[C@H]2O)[C@H](O)[C@H](O)[C@H]1O (stereo not given in full)
inactive: max response [1] -17.9% | outcome [2] | outcome [3] | max response [4] 2.1% | outcome [5] | outcome [6] inactive [at 9.27 µM] | outcome [7] inactive [at 9.27 µM]

O=C(/C=C/c1c(C(=O)O)[nH]c2cc(Cl)cc(Cl)c12)Nc1ccccc1
inactive: max response [1] -11.7% | outcome [2] | outcome [3] | outcome [4] | outcome [5] | outcome [6] | Potency [7]

COc1cc(NC(=O)c2ccccn2)ccc1Cl
inactive: max response [1] 4.88% | outcome [2] | outcome [3] | max response [4] -6.58% | outcome [5] | outcome [6] | Potency [7]
